This is a sample that favours compounds with a hit; in the whole collection about 2.6% have one here.
SIAE inh: human SIAE inhibitors, primary screen, biochemical, fluorescence polarization, FP-Rh probe, 1536-well HTS. inhibition, % at 9.66 µM. Sialate O-acetylesterase (Homo sapiens), Q9HAT2. SIAE FP-Rh probe binding. 370,000 tested, 0.69% active;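 active means inhibition above a cutoff: mean of compounds within the control limits plus 3 SD of those, cut at about 17% in these data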;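 further: 0% = plate median of compound wells and 100% = probe without SIAE protein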
PME-1 inh: PME-1 inhibitors via competitive probe labeling, primary screen, biochemical, fluorescence polarization, FP-Rh probe, HTS. AID 2130, 2009. recombinant PME-1. inhibition, % at 5.9 µM. 320,000 tested, 0.53% active;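 active means inhibition above the campaign mean of all compounds plus 3 SD, cut at about 26% in these data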;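 further: competitive labeling of PME-1 active site by serine hydrolase directed probe; 0% = PME-1 with DMSO and 100% = wells lacking PME-1 enzyme; inhibitors block probe labeling so polarization falls and inhibition rises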
PAD4 FP inh: human PAD4 inhibitors, primary screen, biochemical, fluorescence polarization, 1536-well format. recombinant PAD4, RCA probe fluorescence polarization. inhibition, % at 6.36 µM. 330,000 tested, 0.41% active. AID 485272, 2010;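 active means percent inhibition above a cutoff equal to the mean of all tested compounds plus 3 SD, cut at about 15% in these data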;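 further: 0% = PAD4 with RCA probe and DMSO and 100% = probe without PAD4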
PRMT1 FP inh: PRMT1 methyltransferase inhibitors, primary screen, biochemical, fluorescence polarization; AID 652257, 2013; 370,000 tested, 1.3% active; recombinant PRMT1, activity-based probe fluorescence polarization; inhibition, % at 2.79 µM;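 active means inhibition above about 21% made by adding two undisclosed values, limit read from the data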
Target sequence (Q99873 whole entry, looked up): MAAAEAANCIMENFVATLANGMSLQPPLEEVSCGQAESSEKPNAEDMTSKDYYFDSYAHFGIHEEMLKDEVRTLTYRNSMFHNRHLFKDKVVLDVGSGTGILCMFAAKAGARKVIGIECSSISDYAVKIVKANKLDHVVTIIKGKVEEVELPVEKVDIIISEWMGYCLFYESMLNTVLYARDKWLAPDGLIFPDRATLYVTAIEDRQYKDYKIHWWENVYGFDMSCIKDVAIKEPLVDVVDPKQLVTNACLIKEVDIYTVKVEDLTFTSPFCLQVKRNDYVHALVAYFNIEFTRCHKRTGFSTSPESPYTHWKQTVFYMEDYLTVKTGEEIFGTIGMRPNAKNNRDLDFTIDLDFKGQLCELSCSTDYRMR
TCR CD3 inh: inhibitors of human TCR-CD3 interaction, primary screen, biochemical, fluorescence, TAMRA-labeled TCR probe; T-cell receptor (TCR); inhibition, % at 9.4 µM; 360,000 tested, 0.37% active; AID 651800, 2012;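 further: recombinant mutant TCR 2C K166C tagged with TAMRA read by polarization; 0% = receptor in buffer alone and 100% = receptor with positive control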
Fam108B counter: mouse Fam108B serine hydrolase inhibitors, primary screen, counter-screen for RBBP9 inhibitor project, biochemical, fluorescence polarization; recombinant Fam108B, FP-Rh probe fluorescence polarization; inhibition, % at 9.51 µM; 300,000 tested, 0.33% active;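 active means inhibition above the screen mean inhibition plus 3 SD, computed separately per campaign, cut at about 18% in these data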;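 further: inhibitors lower polarization as less probe binds the enzyme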
BSA probe FL: compounds interfering with TAMRA-BSA probe, counter-screen for TCR-CD3 interaction inhibitor project, biochemical, fluorescence, TAMRA-labeled BSA. inhibition, % at 9.4 µM. TAMRA-labeled BSA probe fluorescence counterscreen. shares compounds with TCR CD3 inh. 1,200 tested, 10% active; in the data active means inhibition above about 23%;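 further: 0% = buffer low control and 100% = reference high control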
TCR-CD3 conf: TCR-CD3 interaction inhibitors, retest, confirmation, biochemical, fluorescence, TAMRA-labeled TCR probe; AID 652036, 2013; 1,200 tested, 48% active; inhibition, % at 9.4 µM; TAMRA-labeled TCR probe fluorescence binding assay; shares compounds with TCR CD3 inh
An asterisk follows results filed as active; . = not tested or not shown. Unless noted, no stated cut-off is given here; in the data, active means inhibition above about 19%; inactive means the rest.

SMILES	SIAE inh	PME-1 inh	PAD4 FP inh	PRMT1 FP inh	TCR CD3 inh	Fam108B counter	BSA probe FL	TCR-CD3 conf
COc1ccc(/C=C2\SC(=S)N(CCCC(=O)NNC(=O)c3ccccc3O)C2=O)cc1	-19	-8	-4	-4	31*	-23	-14	22*
COc1cc(/C=N/NC(=O)c2ccccc2)ccc1O	-3	-7	-8	-2	6	4	.	.
CCOc1ccc(-n2c(SCC(=O)Nc3ccc(Oc4ccccc4)cc3)nnc2-c2ccncc2)cc1	-4	.	.	3	.	.	.	.
O=C1/C(=C\c2cccc([N+](=O)[O-])c2O)SC(=S)N1Cc1ccccc1	-6	-9	-72	16	82*	3	-89	9
O=C1Nc2ccccc2/C1=C/c1ccc([N+](=O)[O-])cc1	0	0	3	4	4	6	.	.
O=C(O)c1cc(Cl)ccc1-c1ccc(/C=C/c2cc(C(F)(F)F)[nH]c(=O)n2)o1	-5	0	2	3	19*	6	2	3
COc1ccc(-n2c(COc3cccc(C)c3)nnc2SCC(=O)O)cc1	2	3	8	-2	-5	0	.	.
CC(C)[C@H]1Cn2nncc2Cn2c3ccccc3c(=O)n21	-1	.	.	1	.	.	.	.
c1csc(C2Nc3cccc4cccc(c34)N2)c1	5	5	-2	8	4	11	.	.
COc1ccc(S(=O)(=O)NCc2ccc3c(c2)cc(C)n3C)cc1	18*	5	4	-2	35*	4	25*	28*
NC(=O)c1sc(=S)n2c1[nH]c(=O)c1sccc12	-26	3	0	2	-2	4	.	.
COc1cccc(NC(=O)CN(C)C(=O)/C=C/c2cn(-c3ccccc3)nc2-c2ccc(C)cc2)c1	-122	-80	-6	2	36*	-40	32*	63*
N#Cc1cc2c(nc1SCC(=O)O)CCCC2	2	2	-2	3	-5	1	.	.
COc1ccc(C2C(C(=O)N3CCCCC3C)CC(=O)N2c2ccc(OC)cc2)cc1 (stereo not given)	-3	.	.	3	.	.	.	.
Cc1nn(CC(=O)NC2CCS(=O)(=O)C2)c(C)c1[N+](=O)[O-] (stereo not given)	6	.	-1	-5	27*	.	3	-1
O=C(OCCN1CCN(C2CN(Cc3cn(Cc4cccc(F)c4)nn3)S(=O)(=O)C2)CC1)c1cc2ccccc2o1 (stereo not given)	7	.	.	2	.	.	.	.
COc1cc(O)c(/C=N/NC(=O)c2ccncc2)c(OC)c1[N+](=O)[O-]	2	-4	-3	1	19*	8	0	31*
Nc1ccc([N+](=O)[O-])cc1C(=O)NNC(=O)c1ccco1	6	3	3	5	27*	1	-11	32*
COc1ccc(/C=N/NC(=O)c2ccc(CN3C(=O)c4cccc5cccc3c45)cc2)cc1O	-18	-2	-2	0	-1	9	.	.
O=C(CCc1ccccc1)N[C@H]1[C@H](OCc2ccccc2)CCC[C@@]12C(=O)N(Cc1ccccc1)c1ccc(-c3cnccn3)cc12	-13	.	.	-1	.	.	.	.
CCOc1ccccc1Oc1c(C)oc2c(CN3CCN(CCO)CC3)c(O)ccc2c1=O	0	0	-2	-1	0	6	.	.
COc1cc(/C=N/NC(=O)c2cc(O)cc(O)c2)ccc1OC(=O)c1ccccc1	-29	.	.	4	20*	.	-10	26*
COc1ccc2[nH]c3c(c2c1)CCN[C@]31C(=O)N(c2ccccc2)c2ccccc21	0	.	.	-4	.	.	.	.
CCOc1cc(CNc2ccc(N3CCCCC3)cc2)cc(Br)c1OCC(=O)NC(C)(C)C	17	-1	3	8	3	-2	.	.
CCOC(=O)C1CCN(C(=O)C(C)(C)NC(=O)Nc2ccc(OC)c(Cl)c2)CC1	-5	.	.	-2	.	.	.	.
SMILES	SIAE inh	PME-1 inh	PAD4 FP inh	PRMT1 FP inh	TCR CD3 inh	Fam108B counter	BSA probe FL	TCR-CD3 conf
Nn1c(SCC(=O)Nc2ccccc2-c2ccccc2)nnc1-c1cc(-c2ccc(F)cc2)n[nH]1	1	.	.	-1	.	.	.	.
NC(=O)CCC1NC(=S)N(Cc2ccccc2)C1=O (stereo not given)	3	3	-1	5	34*	0	13	45*
CC1C2(C)OC(=N)C(C#N)(C(C)O2)C1(C#N)C#N (stereo not given)	.	1	6	.	.	9	.	.
CCC[C@H]1[C@@H](OC(=O)NCc2cccnc2)CC[C@@]23CCCN2C(=O)CCC[C@@H]13	7	.	.	2	.	.	.	.
Oc1ccc(/C=C/c2nc(-c3ccccc3O)n(-c3ccccc3)n2)cc1	2	2	5	-1	46*	2	3	3
COc1ccccc1NC(=O)NNC(=O)c1ccc2ccccc2c1O	7	.	.	-1	36*	.	-12	25*
O=C1C(NC(=O)C(F)(F)Br)CCCCN1Cc1cccc(C(F)(F)F)c1 (stereo not given)	-2	.	.	0	.	.	.	.
CC1=NN(C(=O)CSCc2ccccc2)C(O)(c2ccc(Cl)cc2)C1 (stereo not given)	-2	1	2	-3	20*	4	-6	7
CN(CC(=O)Nc1ccc(F)cc1)C(=O)COC(=O)c1ccc(=O)n(Cc2ccccc2)n1	3	5	1	136*	87*	.	2	3
O=C(O)CSc1nnc(C2CC2)n1-c1ccccc1	1	-3	-5	-2	5	2	.	.
COc1ccc(NC(=O)NNC(=O)c2ccc3ccccc3c2O)cc1OC	16	4	-2	2	51*	-2	-7	46*
C/C(=N\NC(=O)c1ccc(CN2CCc3ccccc3C2)cc1)c1ccccc1O	-3	-8	3	2	25*	3	-11	18
Cc1cccc(C(=O)Oc2ccccc2/C=N/NC(=O)c2ccc(NC(=O)C(C)(C)C)cc2)c1	-66	-70	-5	1	24*	-28	17	43*
CC(C)(C)c1ccc(-c2noc(CCC(=O)NC3CC3)n2)cc1	2	.	.	4	.	.	.	.

Screens deposited in PubChem BioAssay by The Scripps Research Institute Molecular Screening Center.
